Measured values published in ChEMBL document CHEMBL1201862, “PubChem BioAssay data set” (2004).
Out of some 400,000 compounds screened, about 2,100 (0.53%) were called active. Inconclusive results (about 14%) are left out. No rule for the calls is given here. The full list was thinned out, with actives kept by preference.

What follows are compounds tested against Ataxin-2 (Homo sapiens) (UniProt Q99700) (assay: qHTS for Inhibitors of ATXN expression.).
Sequence of Ataxin-2 (Homo sapiens) (Q99700 whole entry): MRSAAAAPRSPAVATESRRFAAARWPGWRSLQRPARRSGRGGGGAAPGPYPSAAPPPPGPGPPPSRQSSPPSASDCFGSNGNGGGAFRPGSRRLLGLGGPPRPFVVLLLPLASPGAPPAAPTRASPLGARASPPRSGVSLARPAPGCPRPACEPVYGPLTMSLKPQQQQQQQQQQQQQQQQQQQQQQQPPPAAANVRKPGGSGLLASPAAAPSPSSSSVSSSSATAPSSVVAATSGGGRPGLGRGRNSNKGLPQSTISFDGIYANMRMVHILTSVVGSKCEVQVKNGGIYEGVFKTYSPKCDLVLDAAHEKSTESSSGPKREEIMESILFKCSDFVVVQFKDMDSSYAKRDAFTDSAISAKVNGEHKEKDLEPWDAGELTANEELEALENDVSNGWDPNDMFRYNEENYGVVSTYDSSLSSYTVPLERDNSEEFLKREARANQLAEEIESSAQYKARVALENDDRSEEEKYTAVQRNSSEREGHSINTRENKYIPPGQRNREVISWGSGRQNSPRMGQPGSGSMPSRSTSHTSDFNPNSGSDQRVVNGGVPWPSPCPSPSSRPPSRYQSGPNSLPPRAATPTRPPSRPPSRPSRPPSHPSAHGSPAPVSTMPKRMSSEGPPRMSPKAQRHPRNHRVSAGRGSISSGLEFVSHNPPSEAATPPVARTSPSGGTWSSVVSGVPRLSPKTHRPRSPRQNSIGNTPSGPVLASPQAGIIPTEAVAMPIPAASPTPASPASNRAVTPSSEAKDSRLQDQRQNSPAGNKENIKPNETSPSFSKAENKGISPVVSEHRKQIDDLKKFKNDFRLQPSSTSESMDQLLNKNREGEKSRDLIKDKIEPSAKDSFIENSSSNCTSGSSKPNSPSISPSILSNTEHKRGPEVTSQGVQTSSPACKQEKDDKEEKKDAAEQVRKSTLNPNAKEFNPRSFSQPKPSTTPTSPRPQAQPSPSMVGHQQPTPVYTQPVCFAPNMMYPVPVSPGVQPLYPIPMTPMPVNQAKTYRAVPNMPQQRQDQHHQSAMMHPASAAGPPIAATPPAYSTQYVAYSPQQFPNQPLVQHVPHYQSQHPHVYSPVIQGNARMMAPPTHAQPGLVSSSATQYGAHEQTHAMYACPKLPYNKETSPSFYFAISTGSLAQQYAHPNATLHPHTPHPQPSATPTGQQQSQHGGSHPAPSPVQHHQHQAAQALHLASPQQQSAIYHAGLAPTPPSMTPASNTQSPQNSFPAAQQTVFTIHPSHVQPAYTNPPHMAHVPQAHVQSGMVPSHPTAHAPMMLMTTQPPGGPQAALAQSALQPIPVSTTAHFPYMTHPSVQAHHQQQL
Format: functional
With `Cc1cc(NCCCN(C)C)n2c(nc3ccccc32)c1C#N` the Potency was “inactive”.
For `Cc1cccc(OCCn2c(NC(=O)c3ccco3)nc3ccccc32)c1`, the Potency was 39.8 µM (active).
For `COc1ccccc1CCn1c(N)c(C#N)c2nc3ccccc3nc21`, the Potency was “inactive”.
`C=CCC[C@@H](Cc1ccc(F)cc1)C(=O)OC[C@@H](C)NC(=O)[C@H](CC=C)CC(=O)N(CCO)Cc1ccccc1` was tested, and the Potency was 39.8 µM (active).
For `CN1C(=O)/C(=N\C2CCCCC2)c2c3ccccc3c(O)c3cccc1c23`, the Potency was “inactive”.
With `Cc1ccc(NC(=O)Cn2ncc(Cl)c(Cl)c2=O)cc1S(=O)(=O)N1CCCCC1` the Potency was 31.6 µM (active).
With `C=Cc1ncc(OC)c2c1[nH]c1ccccc12` the Potency was 11.9 µM (active).
`COc1ccc(NC(=S)N2CCC(C(=O)c3ccc(Cl)cc3)CC2)cc1` was tested, and the Potency was “inactive”.
With `CSC(SC)=C(C#N)C(=O)c1ccccc1` the Potency was 39.8 µM (active).
`C[C@H](CO)N1C[C@H](C)[C@H](CN(C)C(=O)c2ccccc2)OCc2ccccc2-c2c(n(C)c3ccccc23)C1=O` was tested, and the Potency was 22.4 µM (active).
In the case of `CCc1nnc(NC(=O)c2nc(S(=O)(=O)Cc3ccc(C)cc3)ncc2Cl)s1`, the Potency is reported as 31.6 µM (active).
For `Cc1c(C)c2cc(Cl)c(O)c(CN(C)C)c2oc1=O`, the Potency was “inactive”.
`O=C(NC1CCS(=O)(=O)C1)c1cc2c(=O)n3ccccc3nc2n1Cc1ccccc1` (stereo not drawn) was tested, and the Potency was “inactive”.
With `Cc1nc(NCC2CC2)c2nnn(Cc3ccccc3)c2n1` the Potency was “inactive”.
In the case of `CS(=O)(=O)c1ccc([S+]([O-])CC(=O)OCc2ccccc2)c([N+](=O)[O-])c1` (stereo not drawn), the Potency is reported as 26.7 µM (active).
In the case of `CSCCC1NC(=O)N(CC(=O)Nc2ccc(Br)cc2Br)C1=O` (stereo not drawn), the Potency is reported as “inactive”.
`Brc1ccc(COc2ncnc3ccccc23)cc1` was tested, and the Potency was “inactive”.
`COc1cc(/C=C/C(=O)c2ccc(C)cc2)ccc1OCC#N` was tested, and the Potency was 39.8 µM (active).
For `CC(C)c1c(C(=O)N/N=C/c2ccco2)nnn1-c1nonc1N`, the Potency was “inactive”.
In the case of `CC(C)CNC(=O)COC(=O)c1c2c(nc3ccccc13)/C(=C\c1cccs1)CC2`, the Potency is reported as “inactive”.
For `COC(=O)c1c(C)nc2nonc2c1N`, the Potency was “inactive”.
With `O=c1[nH]cc(/N=C/c2cc(Cl)cc(Cl)c2O)c(=O)[nH]1` the Potency was “inactive”.
With `Cc1cc(C)c(S(=O)(=O)Nc2cc(SCC(=O)O)c(O)c3ccccc23)cc1C` the Potency was 20 µM (active).
For `Cc1cc(C)nc(SC2CC(=O)N(c3ccc(C)c(C)c3)C2=O)n1` (stereo not drawn), the Potency was “inactive”.
For `O=S(=O)(Nc1cccc(Cl)c1)c1ccc2[nH]c3c(c2c1)CCCCCC3`, the Potency was 31.6 µM (active).
In the case of `Cc1nc2c(S(=O)(=O)c3ccccc3)cnn2c(C)c1C`, the Potency is reported as “inactive”.
In the case of `Cc1cccc2sc(N(CCN3CCOCC3)C(=O)CCS(=O)(=O)c3ccccc3)nc12`, the Potency is reported as 39.8 µM (active).
`O=C(N/N=C/c1c(O)ccc2ccccc12)c1cccc(C(F)(F)F)c1` was tested, and the Potency was “inactive”.
`CC1CCN(c2ccc3c(c2)S(=O)(=O)c2cc(C(=O)O)ccc2C3=O)CC1` was tested, and the Potency was “inactive”.
In the case of `CC(C)(C)N(CC#CCC(O)(c1ccccc1)c1ccccc1)CCO`, the Potency is reported as “inactive”.
For `CC(C)C1Cc2c(sc3ncnc(NN)c23)CO1` (stereo not drawn), the Potency was “inactive”.
With `COc1ccc(NC(=O)c2cc3c(Cl)nc4ccccc4c3s2)cc1OC` the Potency was 35.5 µM (active).
`CCN(CC)c1nc2ccccc2nc1C(C#N)C(=O)NCCc1ccccc1` (stereo not drawn) was tested, and the Potency was “inactive”.
`O=C(O)c1cc(/C=C/c2ccc(N3CCOCC3)cc2)nc2ccccc12` was tested, and the Potency was “inactive”.
For `C=CCNC(=O)/C(C#N)=C/c1c(N2CC(C)OC(C)C2)nc2ccccn2c1=O` (stereo not drawn), the Potency was “inactive”.
With `CCN1CCC(O)(/C=C/c2ccc(C)cc2)C(C(=O)/C=C/c2ccc(C)cc2)C1` (stereo not drawn) the Potency was 31.6 µM (active).
In the case of `COC(=O)CCNC(=O)c1ccc2nc(Cc3ccc(OC)cc3)oc2c1`, the Potency is reported as “inactive”.
For `Cc1ccc(S(=O)(=O)/N=C2\C=C(Nc3cccc(C(=O)O)c3)C(=O)c3ccccc32)c(C)c1`, the Potency was 28.2 µM (active).
In the case of `CC(=O)NS(=O)(=O)c1ccc(/N=c2\ssc3c2-c2cc(C)ccc2NC3(C)C)cc1`, the Potency is reported as 39.8 µM (active).
`CCOC(=O)c1c(-c2ccc(C)cc2)csc1NC(=O)/C(C#N)=C/c1ccc(O)c(OC)c1` was tested, and the Potency was “inactive”.
For `O=C(Nc1ccc2oc(=O)ccc2c1)c1ccc(-c2cccc([N+](=O)[O-])c2)o1`, the Potency was 39.8 µM (active).
With `CC(=O)c1c(C)[nH]c(C(=O)COC(=O)COc2ccccc2F)c1C` the Potency was “inactive”.
In the case of `COCCNC(=O)Cc1c(C)c2c(cc(C)c3c(C)coc32)oc1=O`, the Potency is reported as “inactive”.
`CCCn1c(N)c(C(=O)CSc2nc3ccccc3s2)c(=O)[nH]c1=O` was tested, and the Potency was “inactive”.
In the case of `O=C(COC(=O)c1ccc(C(F)(F)F)cc1)NC(=O)NC1CCCC1`, the Potency is reported as “inactive”.
In the case of `O=S(=O)(c1ccc(S)nc1)N1CCCCCC1`, the Potency is reported as “inactive”.
In the case of `N#CC(=C(O)COC(=O)CCC1CCCCC1)c1nc2ccccc2[nH]1`, the Potency is reported as 39.8 µM (active).
For `Cc1cc(C(=O)N/N=C/c2cc(Br)cc(Br)c2OC(=O)c2cccc(F)c2)[nH]n1`, the Potency was “inactive”.
With `CCc1cc(=O)oc2c(CNCc3ccccc3F)c(O)c(Cl)cc12` the Potency was “inactive”.
In the case of `Cc1cccc(C(=O)NCCc2nc3ccccc3n2Cc2ccc(Cl)cc2)c1`, the Potency is reported as 28.2 µM (active).
For `Cc1ccc(CNC(=O)c2sc3nc(-c4ccc(F)cc4)ccc3c2N)cc1`, the Potency was “inactive”.
With `O=c1oc2c(O)cccc2cc1-c1nc2ccccc2[nH]1` the Potency was “inactive”.
With `CSc1cccc(NC(=S)N(CCCN2CCCC2)Cc2cccn2Cc2ccc(Cl)cc2)c1` the Potency was 31.6 µM (active).
With `Cc1ccc2[nH]c(NC3=NC(=O)c4ccccc43)nc2c1` the Potency was “inactive”.
For `COc1cccc(C(=O)Oc2c(Br)cc(Br)cc2/C=N/NC(=O)c2cc(C)[nH]n2)c1`, the Potency was “inactive”.
For `CNc1cc(C)c(C#N)c2nc3ccccc3n12`, the Potency was “inactive”.
With `Cc1nn2c(-c3ccccc3)c(-c3ccccc3)nc2nc1O` the Potency was “inactive”.
With `CC(C)Nc1nc(NCCOc2ccccc2Cl)c2sccc2n1` the Potency was 22.4 µM (active).
For `COc1ccc(C(=O)Nc2ccccc2N2CCOCC2)cc1S(=O)(=O)N1CCOCC1`, the Potency was “inactive”.
With `OC(CNC1CCCC1)COc1ccc(-c2ccccc2)cc1` (stereo not drawn) the Potency was “inactive”.
In the case of `Cc1nc(NS(=O)(=O)c2ccccc2)sc1C(=O)NN`, the Potency is reported as “inactive”.
For `O=C(CCCN1C(=O)/C(=C/c2ccccc2OC(F)F)SC1=S)Nc1cccnc1`, the Potency was 20 µM (active).
In the case of `Cc1ccc2nc3c(cc(C(=O)NC4CCS(=O)(=O)C4)n3Cc3ccccc3)c(=O)n2c1` (stereo not drawn), the Potency is reported as “inactive”.
In the case of `CN(C)C(=O)c1coc2nc3ccccc3nc12`, the Potency is reported as “inactive”.
For `Cc1ccc(Cn2c(=N)n(CC(=O)c3ccc([N+](=O)[O-])cc3)c3ccccc32)cc1`, the Potency was 22.4 µM (active).
With `Cc1cc(C)c2ccc(N)nc2c1O` the Potency was 39.8 µM (active).
In the case of `CC(C)[C@H](NC(=O)OC(C)(C)C)c1nnc(S(=O)(=O)Cc2c(F)cccc2Cl)o1`, the Potency is reported as 22.4 µM (active).
With `COc1ccc(-c2c3c(nc4sc(C(=O)Nc5ccccc5)c(N)c24)CCC3)cc1` the Potency was “inactive”.
With `CC(=O)c1cccc(NC(=O)CC2SC(N/N=C/c3ccccc3)=NC2=O)c1` (stereo not drawn) the Potency was “inactive”.
`CCCCCCc1cc2cc(-c3nnc(-c4ccccc4)o3)c(=O)oc2cc1O` was tested, and the Potency was “inactive”.
With `CC(=O)N1CCCc2cc(S(=O)(=O)N3CCCC(C(=O)N4CCN(c5cccc(Cl)c5)CC4)C3)ccc21` (stereo not drawn) the Potency was 39.8 µM (active).
For `CCOC(=O)[C@]12CCC=C1N(Cc1cccc3ccccc13)C(=O)[C@H](CC(=O)NCc1ccc(OC)c(OC)c1)C2`, the Potency was 39.8 µM (active).
In the case of `O=C1/C(=C/c2cccc(F)c2)Oc2cc(O)ccc21`, the Potency is reported as “inactive”.
With `CCOc1ccc(S(=O)(=O)N(CC)CC(=O)N2CCCC2)cc1C` the Potency was “inactive”.
With `COc1ccc2cc(-c3nc(Cl)c4c5c(sc4n3)CCCC5)c(=O)oc2c1` the Potency was “inactive”.
`CCOC(=O)c1s/c(=N\C(=O)/C=C/c2cccs2)n(C)c1C` was tested, and the Potency was “inactive”.
For `COc1ccc(CCNC(=O)C(=O)NCc2ccc(Cl)cc2)cc1OC`, the Potency was “inactive”.
In the case of `Cc1nc(Cl)c2c(n1)N=C1CCCC(O)=C1O2`, the Potency is reported as “inactive”.
For `COc1ccc(-c2cc(CNC(=O)CCl)on2)cc1`, the Potency was 15.8 µM (active).
In the case of `Cc1cccc(/C=C(\C(=O)C(=O)O)c2ccc3ccccc3n2)c1`, the Potency is reported as “inactive”.
For `Cn1cc(/C=N/Nc2ccccc2)c2ccccc21`, the Potency was “inactive”.
For `CC1CCCCC1NC(=O)COC(=O)c1c2c(nc3ccccc13)/C(=C\c1ccco1)CC2` (stereo not drawn), the Potency was “inactive”.
In the case of `O=C(NCc1cccnc1)/C(=C/c1ccc(-c2ccc(Cl)cc2)o1)S(=O)(=O)c1ccccc1`, the Potency is reported as 35.5 µM (active).
For `NC(Cc1ccc(Cl)cc1)c1csc(Nc2ccc(C(=O)c3ccccc3)cc2)n1` (stereo not drawn), the Potency was 39.8 µM (active).
`COCCCn1c(=N)c(C(=O)NC2CCCC2)cc2c(=O)n3cccc(C)c3nc21` was tested, and the Potency was “inactive”.
For `O=C(c1ccco1)N1CCN(Cc2cc(=O)oc3cc(O)ccc23)CC1`, the Potency was “inactive”.
In the case of `C[C@H](CO)N1C[C@H](C)[C@@H](CN(C)C(=O)Nc2ccc(C(F)(F)F)cc2)Oc2c(NC(=O)Nc3ccccc3)cccc2C1=O`, the Potency is reported as 25.1 µM (active).
`O=C(NCc1ccc(F)cc1)c1cccc2c1C(=O)c1ccc(N3CCC(Cc4ccccc4)CC3)cc1S2(=O)=O` was tested, and the Potency was “inactive”.
For `O=C(Nc1nc2c(s1)CN(Cc1ccccc1)CC2)c1c(F)cccc1F`, the Potency was “inactive”.
In the case of `Cc1ccc(NC(=O)Cc2nc(-c3c[nH]c(C(=O)N4CCCC4)c3)cs2)c(C)c1`, the Potency is reported as “inactive”.
In the case of `CC(C)Oc1ccc(C(CCNCc2ccc(O)cc2)c2ccccc2)cc1` (stereo not drawn), the Potency is reported as 39.8 µM (active).
For `CCn1c(SCC(=O)Nc2cccc(Cl)c2)nnc1-c1nonc1NC(C)=O`, the Potency was “inactive”.
`O=c1c2nccnc2[nH]c(=S)n1Cc1ccccc1Cl` was tested, and the Potency was “inactive”.
